Source: PubChem
This is a sample that favours compounds with a hit; in the whole collection about 3.9% have one here.
DUSP3 inh: DUSP3 (human) phosphatase inhibition. recombinant VHR phosphatase, pNPP absorbance. inhibition, % at 13.3 µM. hit rate 0.52% among 290,000; in the data active = inhibition above about 50%
Target sequence (P51452 whole entry, looked up): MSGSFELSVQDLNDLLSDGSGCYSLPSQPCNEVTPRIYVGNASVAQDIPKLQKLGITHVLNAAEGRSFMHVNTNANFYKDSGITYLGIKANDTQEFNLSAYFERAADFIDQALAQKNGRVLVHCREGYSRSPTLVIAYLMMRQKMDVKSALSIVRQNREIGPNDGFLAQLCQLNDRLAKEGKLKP
3CLpro inhibitor: SARS-CoV 3CLpro protease inhibition; inhibition, % at 6 µM; recombinant SARS-CoV 3CLpro, quenched FRET peptide cleavage; hit rate 0.14% among 290,000; in the data active = inhibition above about 12%
Anthrax LF inh2: inhibitors of Bacillus anthracis lethal factor protease | P15917 | multiplex microsphere protease cleavage assay, LF | inhibition, % at 10 µM | hit rate 0.12% among 360,000; note: plate controls were buffer without enzyme for full effect and enzyme alone for no effect
BoNT-F LC inh: inhibitors of Botulinum neurotoxin F light chain protease. Multiplex microsphere protease cleavage assay, flow cytometry. inhibition, % at 10 µM. hit rate 0.22% among 360,000; in the data active = inhibition above about 35%, passing the limit was not always enough; inconclusive = no clear call, values can overlap the other calls; note: plate controls were buffer without enzyme for full effect and enzyme alone for no effect
BoNT-A LC inh2: BoNT A light chain protease inhibition | multiplex microsphere protease substrate cleavage, flow cytometry | inhibition, % at 10 µM | hit rate 0.17% among 360,000; note: plate controls were buffer without enzyme for full effect and enzyme alone for no effect
Bead autofluor: flagged as autofluorescent in microsphere protease counterscreen; fluorescence intensity (concentration not given with the values); hit rate 3.1% among 360,000; compound autofluorescence counterscreen, microsphere flow cytometry; hits give high values; in the data active = fluorescence intensity above about 16000; inconclusive = no clear call, values can overlap the other calls
* marks the source's active call; other numbers are inactive results; ? = inconclusive; nt = not tested or not shown. Cut-off read from the data, not from the text of the source, unless noted: active = inhibition above about 30%; inconclusive = no clear call, values can overlap the other calls; inactive = below that.

SMILES	DUSP3 inh	3CLpro inhibitor	Anthrax LF inh2	BoNT-F LC inh	BoNT-A LC inh2	Bead autofluor
S=c1[nH]nc(C2CCCCC2)n1/N=C/C(Cl)=C\c1ccccc1	16.5	8.4	-2.2	-1.5	-0.4	2498
N#C/C(=C\c1ccc(N2CCOCC2)o1)c1nc2ccccc2[nH]1	18.9	-3.6	-4.1	102.0*	-17.0	11443
Cc1cc(C)nc(N2CCCC(C(=O)Nc3cc(F)ccc3C)C2)n1 (configuration not stated)	13.4	0.1	-2.8	2.2	2.5	22529*
Cc1ccc(CC(=O)NCCc2ccc(S(N)(=O)=O)cc2)cc1	11.4	-4.2	7.0	19.0	-0.1	3648
CCNc1nc(SCC(=O)Nc2ccc(Cl)c(Cl)c2)nc(N2CCOCC2)n1	31.1	8.6	-2.5	-0.7	-0.9	4097
COc1ccc(-c2c(C(=O)O)nc3ccccc3c2C(=O)O)cc1	18.0	-0.1	-3.0	-0.4	0.5	16308*
Cc1ccc(C(C(=O)NC2CCCCC2)N(CCCN2CCOCC2)C(=O)c2snc(C(N)=O)c2N)cc1 (configuration not stated)	15.3	-1.9	-10.7	-10.0	-4.2	3748
O=C(Nc1ccccc1F)c1cc2nc(C(F)F)cc(C(F)F)n2n1	-0.3	-1.1	-1.7	-7.2	-6.4	21540*
CO/N=C(\c1ccccc1)c1cccnc1	16.5	0.4	-0.7	55.8*	0.5	4201
O=C(c1cccs1)N1CCN(C2CCN(Cc3ccccc3)CC2)CC1	9.4	1.0	2.9	5.3	0.1	3609
COc1ccc2c(c1)CC/C(=C\Nc1ccc3c(c1)OCO3)C2=O	-2.2	-1.7	-7.6	-11.5	-2.2	8246
CCOC(=O)N1CCN(C(=O)Cn2nc(C)n3nc(-c4ccccc4)cc3c2=O)CC1	12.8	6.4	-0.8	2.5	1.0	4031
CC(C)C[C@H](NC(=O)c1nc[nH]c1C(=O)N(C)Cc1ccccc1)C(=O)OC(C)(C)C	-18.5	0.0	6.6	-2.4	-1.0	3663
Cc1ccc(CNC(=O)C2CCC(=O)N2CCc2ccccc2)cc1 (configuration not stated)	-15.7	4.4	-8.4	0.7	0.4	20485*
COc1ccc(CC2NCCC3=CC(=O)CCC32)cc1O (configuration not stated)	nt	nt	5.4	-4.7	-0.4	5421
O=C(OCCN1C(=O)c2cccc3c(N4CCOCC4)ccc(c23)C1=O)c1cccc(Cl)c1	12.6	0.0	nt	nt	nt	nt
COc1ccccc1N1C(C)=CC(=C(C#N)c2nc3ccccc3s2)C=C1C	26.2	-1.3	27.6	24.7	56.9*	3142
COc1ccccc1-c1cccc([C@@H]2C[C@H]3[C@H](CON3C)CN2C(=O)CCc2ccccc2)c1	nt	nt	1.6	-2.3	0.0	3377
COc1ccccc1NC(=O)C1CCCN(c2nc(C)cc(C)n2)C1 (configuration not stated)	33.2	2.6	-2.5	-0.4	-0.9	9034
O=C(NC1CCN(Cc2ccc(Cl)cc2)CC1)c1cn(-c2ccccc2)nc1-c1cccnc1	nt	nt	-9.2	7.1	-0.2	21980*
Cc1cc2cc(C(c3nnnn3Cc3ccccc3)N3CCc4ccccc43)c(=O)[nH]c2cc1C (configuration not stated)	-10.2	4.5	5.3	1.5	?	21199*
CCOc1ccccc1N1CCN(Cc2cccc(OC)c2O)CC1	20.4	4.1	-2.8	-11.1	?	17870*
Cc1ccc(SCc2cc(=O)[nH]c(Nc3nc(C)c4cccc(C)c4n3)n2)cc1	20.5	-6.9	-1.9	2.6	2.6	22617*
CCc1ccccc1NC(=O)c1cc2ncc(Br)cn2n1	-11.1	6.8	-1.3	6.6	?	21333*
Cc1ccc(CNC(=O)C(=O)NCC2CCCN2S(=O)(=O)c2cc(C)ccc2C)cc1 (configuration not stated)	nt	nt	-3.3	-8.0	-1.1	6711
COC(=O)c1c(C)nc2ccccc2c1C(=O)O	3.8	2.1	0.0	-0.7	-0.5	2245
COc1ccccc1N1CCN(S(=O)(=O)c2cccc(F)c2)CC1	-8.3	3.6	-2.5	-1.9	-1.1	22849*
O=C1NN(c2ccccc2)C(=O)/C1=C/c1ccc(Sc2cccc3ccccc23)o1	51.3*	2.8	-0.2	-15.9	-0.7	2576
O=C(O)c1ccc2c(c1)C(=O)N(Cc1ccc3c(c1)OCO3)C2=O	15.5	-3.3	-1.9	0.2	0.2	23047*
